In the library only some 1.3% were active in any assay of this set; here they are far more common.
3CLpro inhibitor – SARS-CoV 3CLpro protease inhibition. recombinant SARS-CoV 3CLpro, quenched FRET peptide cleavage. inhibition, % at 6 µM. hit rate 0.14% among 290,000. AID 1706. P0C6X7; in the data active = inhibition above about 12%
MazEF act – increases E. coli MazEF RNase cleavage of RNA | hit rate 0.32% among 350,000 | FAM/BHQ RNA-DNA oligo cleavage fluorescence, 5 h | activation, % at 20 µM | P0AE70 | AID 504720; in the data active = activation above about 50%
Target sequence (P0AE70 whole entry, looked up): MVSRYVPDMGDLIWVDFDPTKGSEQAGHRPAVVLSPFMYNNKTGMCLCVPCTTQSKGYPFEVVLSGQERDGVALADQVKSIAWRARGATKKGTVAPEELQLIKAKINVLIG
CCHF vOTU inh – CCHFV vOTU protease inhibition | hit rate 0.55% among 370,000 | inhibition, % at 11.5 µM | Pep-AMC fluorescence; in the data active = inhibition above about 30%; note: 0% = vehicle wells with enzyme and 100% = no enzyme wells
RN4220 kill – S. aureus RN4220 growth inhibition | OD600, 16 h | inhibition, % (no concentration beside the values) | hit rate 0.33% among 330,000; in the data active = inhibition above about 85%;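 note: plate controls were untreated cells for no effect and reference antibiotic for full effect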
Mtb betalactam – beta-lactam sensitization of Mtb H37Rv. M. tuberculosis H37Rv growth with meropenem, percent inhibition. inhibition, % at 25 µM. hit rate 0.27% among 330,000; call rule not given here;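 note: growth measured after seven days incubation then overnight dye step; 0% = bacteria only wells and 100% = bacteria with antibiotic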
Sa ugtP lethal – kills S. aureus RN4220 lacking UgtP; hit rate 0.54% among 330,000; S. aureus RN4220 ugtP deletion, OD600 growth, 16 h; growth inhibition, % (no concentration beside the values); in the data active = growth inhibition above about 68%;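 note: plate controls were untreated wells for no effect and antibiotic for full effect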
An asterisk follows results filed as active; ? = inconclusive; · = no result given; + = active, no number.

SMILES	3CLpro inhibitor	MazEF act	CCHF vOTU inh	RN4220 kill	Mtb betalactam	Sa ugtP lethal
O=C(Nc1nc2ccccc2s1)c1ccc([N+](=O)[O-])o1	-3.4	-0.4	2.4	7.8	89.2	4.6
O=[N+]([O-])c1cc(C=NN2CCOCC2)cs1	·	·	·	6.6	·	9.5
CN(N=Cc1cccnc1)c1cnn(-c2ccc(F)c(Cl)c2)c(=O)c1Cl	·	·	·	7.2	·	-5.9
O=C1C2C(c3ccc(F)cc3)N3C(=O)N(c4cccc(Br)c4)C(=O)[C@@]3(Cc3ccccc3)C2C(=O)N1C1CCCCC1 (some centres not stated)	·	·	·	5.1	·	-20.9
Cc1cc(N2CCN(c3ccccc3)CC2)nc(NCc2ccccc2)n1	1.0	55.1*	3.6	3.3	46.1	-5.9
COc1ccc(-c2ccc3c(c2)C2CC3CCN2Cc2ccc(OC(F)(F)F)cc2)cc1 (configuration not stated)	·	-29.2	-5.0	-2.8	·	89.4*
COc1cccc(-c2nc(=S)c3c(n2Cc2ccco2)CCCC3)c1	3.5	-7.5	12.4	-3.3	1.8	85.5*
c1ccc(CC2CNCCN2CCc2cccc3ccccc23)cc1 (configuration not stated)	·	·	·	-3.5	·	-24.0
Oc1ccc(N=Nc2nc(-c3ccccc3)c(-c3ccccc3)[nH]2)cc1	-6.6	126.1*	9.3	-10.7	26.8	77.0
COc1ccc(CNC(=O)CN(Cc2ccccc2)S(=O)(=O)c2ccc(Cl)cc2)cc1	-0.2	-5.8	24.4	-0.5	-6.9	3.5
CCn1c(N=Cc2ccccc2O)nc2ccccc21	·	·	·	2.6	·	4.9
CC(=NNC(=O)C1CC1)c1ccc(OC(F)F)cc1OC(F)F	·	·	·	-0.8	·	5.2
CCCCCC(=O)N/N=C/c1ccc([N+](=O)[O-])o1	-1.1	7.9	15.9	·	100.0	·
CCCc1nc2c(ccc3ccccc32)cc1CC	-1.3	-3.0	-14.8	-0.7	?	83.1*
Nc1nc(Cl)cc(N2CCC(c3cc(-c4ccc(Cl)cc4)n[nH]3)CC2)n1	-4.2	-12.9	-1.7	28.3	19.4	94.2*
C=CCn1c(=N)c(S(=O)(=O)c2ccc(C)c(C)c2)cc2c(=O)n3ccccc3nc21	0.2	183.4*	-0.7	0.4	-0.5	3.5
O=C(CSc1ccccc1)Nc1cc(S(=O)(=O)N2CCOCC2)ccc1N1CCOCC1	3.5	75.6*	8.4	4.2	3.0	3.4
CC(C)CC(NC(=O)c1nc[nH]c1C(=O)NC(CC(C)C)C(=O)OC(C)(C)C)C(=O)OC(C)(C)C (configuration not stated)	·	·	·	-8.6	·	-1.7
COc1cc(/C=C2/C(=N)N3OC(C)=CC3=NC2=O)ccc1OCCOc1ccc(C)cc1	0.5	90.6*	-7.3	0.9	-1.8	4.4
CC[n+]1c(C)sc2c(C)cc(C)cc21	-2.5	5.0	9.9	2.1	-1.6	7.8
CCNC(=O)N1c2ccc(OCC)cc2C(C)=CC1(C)C	7.3	1.7	-16.4	0.8	15.4	5.0
COc1ccc(CN2C=C3C(=O)C(C)(OC(=O)C4CCCC4)C(=O)C=C3C=C2c2ccsc2)cc1 (configuration not stated)	·	3.7	8.8	-0.8	-1.4	-0.2
Cc1c(C)c2cccnc2c2ncccc12	·	4.3	·	93.2*	73.7	73.8
Cc1cc(CN2CCN(CCC#N)CC2)c(O)c(C2(C)CCCCC2)c1	0.8	-4.4	7.2	16.4	5.3	84.3*
Cc1c(N=C2N=C(NC(=O)Nc3ccc(Cl)cc3)c3ccccc32)c(=O)n(-c2ccccc2)n1C	-1.3	87.7*	-5.3	-2.9	4.9	-13.7
SMILES	3CLpro inhibitor	MazEF act	CCHF vOTU inh	RN4220 kill	Mtb betalactam	Sa ugtP lethal
Cc1cccc2nc(-c3ccco3)c(Nc3ccccc3)n12	0.0	0.3	-106.2	1.4	1.5	5.4
O=C(O)c1cccc(Cn2c(Cl)c(C=NNc3ccccc3)sc2=O)c1	·	·	·	94.4*	·	96.6*
COc1ccc2c(c1)S/C(=C\C(=O)c1ccncc1)N2C	-2.9	140.7*	14.0	·	57.8	·
Brc1ccc(-c2csc(NN=Cc3ccco3)n2)cc1	·	·	·	0.9	·	1.9
O=C1C=C(c2c(O)ccc3ccccc23)c2ccccc2C1=O	·	79.9*	8.6	·	·	·
O=C(Nc1ccccc1)C1=CC(c2ccc(C(F)(F)F)cc2)CC(OCCCCO)O1 (configuration not stated)	·	·	·	4.2	·	2.6
CCCOc1ccc(Cc2c(Cl)nc(SC)nc2N(C)C)cc1	0.4	4.3	-1.8	-2.2	21.3	87.3*
Cc1nnc(SCC(=O)NCc2ccc3c(c2)OCO3)s1	2.2	10.3	1.6	1.3	-10.8	5.7
Cc1cc(N2C(=O)C(O)=C(C(=O)c3ccco3)C2c2cccc(O)c2)no1 (configuration not stated)	0.0	9.1	7.3	6.6	10.8	6.3

Assay outcomes from PubChem BioAssay.
